Reference: PubChem BioAssay (NCATS)
Where “and” joins values, the source holds several entries; their conditions need not be identical. Identical values can stand only once. Records with an inconclusive call do not appear. A number with no mark means an inactive call. Calls come from the whole dose curve; as a rule, active = well fitted curve in the direction sought with a large enough effect in the signal ratio, with a control signal flat; inconclusive = small, poorly fitted or top-dose-only effect, or a change in a side signal; inactive = no such curve, though single readings can be large or run the other way; the % refers to the signal ratio. Peptide text beside a SMILES is read from it.

What follows are molecules tested against Glucocorticoid receptor (Homo sapiens) (UniProt P04150) (assay: qHTS assay for small molecule agonists of glucocorticoid receptor signaling (AID 588532)). Conditions: HeLa MMTV-bla, beta-lactamase ratio, agonist, 18 h; stronger effect = higher value; percent of dexamethasone control, DMSO zero.
Description: NIH Chemical Genomics Center [NCGC] U.S. Environmental Protection Agency [EPA] National Institutes of Environmental Health Sciences [NIEHS] National Toxicology Program [NTP] NCGC Assay Overview The Glucocorticoid receptor (GR), a nuclear receptor subfamily member and its natural ligands includes […] etc. The GR is a validated drug target for inflammation. GR ligands such as dexamethasone are clinically available as anti-inflammatory drugs. Glucocorticoids implicate role in carbohydrate, protein and lipid metabolisms and programmed cell death. They are also a component of many chemotherapy regimens for the treatment of leukemias, lymphomas, and myelomas because of their role in the induction of apoptosis.
NCGC Assay Protocol Summary Using a beta-lactamase reporter-gene under control of glucocorticoid response element (GRE), a cell-based assay [CellSensor MMTV-bla HeLa cell line assay developed by Invitrogen] was used to measure GR ligands signaling. CellSensor MMTV-bla HeLa cells were used with assay medium containing 1% charcoal/dextran treated FBS, 0.1 mM NEAA, 1 mM sodium pyruvate and 25mM HEPES. The assay was performed in clear bottom black Greiner 1536-well plates. Dexamethasone and Mifepristine were used in the screen as agonist and antagonist positive controls respectively. Library compounds were measured for their ability to stimulate the reporter gene activity. Compounds were screened in a titration series in 1536-well format. The fluorescence intensity (405 nm excitation, 460/530 nm emission) was measured using an EnVision plate reader. Data was normalized relative to Dexamethasone control (0.1 uM, 100%), and DMSO only wells (basal, 0%). Concentration-response titration points for each compound were fitted to the Hill equation yielding concentrations of half-maximal stimulation (EC50) and maximal response (efficacy) values. qHTS protocol for GR beta-lactamase assay in agonist mode [Step] [Parameter] [Value] [Description] 1. Reagent; 6 uL; 1500 cells/well 2. Incubation; 37 C for 3-5 hrs 3. Compounds; 23 nL; 0.59 nM to 92 uM 4. Controls (Dexamethasone); 23 nL, - One column with dose response, start 4.6uM, 1:3 dilutions in duplicates - Final concentrations of 0.1 uM and 2 nM in two columns 5. Incubation; 37 C for 18 hrs 6. Detection reagent; 1 uL of CCF4-dye 7. Incubation; RT for 2 hrs 8. Detection; Fluorescence; Envision plate reader

Chain of Glucocorticoid receptor (Homo sapiens) (P04150 whole entry, looked up): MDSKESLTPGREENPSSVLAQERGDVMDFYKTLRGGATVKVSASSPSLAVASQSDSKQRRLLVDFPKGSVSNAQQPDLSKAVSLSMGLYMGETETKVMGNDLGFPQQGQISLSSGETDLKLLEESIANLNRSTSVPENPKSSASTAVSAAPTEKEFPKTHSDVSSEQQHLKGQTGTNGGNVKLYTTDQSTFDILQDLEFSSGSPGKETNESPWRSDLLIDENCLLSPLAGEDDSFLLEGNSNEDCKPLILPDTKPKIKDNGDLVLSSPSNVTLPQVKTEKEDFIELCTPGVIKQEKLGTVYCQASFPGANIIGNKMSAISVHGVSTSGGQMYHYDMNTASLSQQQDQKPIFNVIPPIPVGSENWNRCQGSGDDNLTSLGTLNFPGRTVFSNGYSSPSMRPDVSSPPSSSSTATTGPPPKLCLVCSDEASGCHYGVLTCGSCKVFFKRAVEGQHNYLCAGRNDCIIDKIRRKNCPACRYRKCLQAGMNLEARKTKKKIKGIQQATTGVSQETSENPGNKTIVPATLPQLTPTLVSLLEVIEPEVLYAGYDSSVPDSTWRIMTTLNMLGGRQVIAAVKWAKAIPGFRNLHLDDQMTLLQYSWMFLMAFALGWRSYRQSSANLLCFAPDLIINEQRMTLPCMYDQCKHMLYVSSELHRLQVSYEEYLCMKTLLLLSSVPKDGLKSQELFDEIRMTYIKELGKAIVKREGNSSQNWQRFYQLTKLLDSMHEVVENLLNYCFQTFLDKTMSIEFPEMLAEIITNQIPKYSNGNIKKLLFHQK

Row | SMILES | activation
1 | O=c1c(O)c(-c2ccc(O)cc2O)oc2cc(O)cc(O)c12 | -17.5%
2 | c1ccc2[nH]c(-c3cscn3)nc2c1 | -3.88% and -4.87%
3 | CCc1nc(N)nc(N)c1-c1ccc(Cl)cc1 | 6.7% and -0.85%
4 | COC(=O)[C@H](Cc1ccccc1)NC(=O)[C@@H](N)CC(=O)O (H-Asp-Phe-OMe) | -0.956% and -8.82%
5 | COc1c2occc2cc2ccc(=O)oc12 | 1.93% and -3.63%
6 | CC(=O)N1CCN(c2ccc(OC[C@H]3CO[C@](Cn4ccnc4)(c4ccc(Cl)cc4Cl)O3)cc2)CC1 | 3.09%
7 | CCCCC(CC)COC(=O)C(C#N)=C(c1ccccc1)c1ccccc1 (stereo not drawn) | -1.93%
8 | Cc1cc(O)c2c(c1)C(=O)c1cc(O)cc(O)c1C2=O | -3.03% and -5.65%
9 | Nc1nc(Cl)nc2c1ncn2[C@H]1C[C@H](O)[C@@H](CO)O1 | -6.36%
10 | N[C@@H](Cc1cc(I)c(Oc2cc(I)c(O)c(I)c2)c(I)c1)C(=O)O | -13.7%
11 | COc1cc(OC)c(C(=O)CCCN2CCCC2)c(OC)c1 | 4.51%
12 | CCN(CC)C(=S)SSC(=S)N(CC)CC | 3.99%
13 | Nc1ccc(S(N)(=O)=O)cc1 | 9.11%
